Records with an inconclusive call do not appear. A number with no mark means an inactive call. Active and inactive are the calls of the source. The call rests on the fitted dose curve; in most records, active means well fitted cell-killing curve with a large enough effect; inconclusive means small, poorly fitted or top-dose-only effect, or effect the other way; inactive means no such curve, though single readings can be large or run the other way.
test: Quantitative High-Throughput drug screen in 47 multiple myeloma cell lines against the NCATS MIPE library collection: OPM1_PLB cell viability assay (AID 1918989); conditions: CellTiter-Glo, 48 h; series mostly up to 45.8 µM; viability (% of control): at the top concentration; further: nearly all actives have a fitted effect of over 40% in size
Description: PI: Beverly A. Mock Ph.D.
Laboratory of Cancer Biology and Genetics,
Center for Cancer Research, National Cancer Institute,
National Institute of Health, Bethesda, Maryland
Drug resistance and disease progression are common in multiple myeloma (MM) patients, underscoring the need for new therapeutic combinations. […] We hypothesized that effective combinations would reduce MYC expression and enhance p16 activity. […] These preclinical data identify potentially useful drug combinations for evaluation in drug-resistant MM and reveal potential mechanisms of combined drug sensitivity.
Described herein is the primary MIPE qHTS used to cherrypick compounds. Validated compounds were then further tested for potential synergistic activiy.
[1] Peat TJ, Gaikwad SM, Dubois W, Gyabaah-Kessie N, Zhang S, Gorjifard S, Phyo Z, Andres M, Hughitt VK, Simpson RM, Miller MA, Girvin AT, Taylor A, Williams D, D'Antonio N, Zhang Y, Rajagopalan A, Flietner E, Wilson K, Zhang X, Shinn P, Klumpp-Thomas C, McKnight C, Itkin Z, Chen L, Kazandijian D, Zhang J, Michalowski AM, Simmons JK, Keats J, Thomas CJ, Mock BA. Drug combinations identified by high-throughput screening promote cell cycle transition and upregulate Smad pathways in myeloma. Cancer Lett. 2023 Aug 1;568:216284. doi: 10.1016/j.canlet.2023.216284. Epub 2023 Jun 24. PMID: 37356470; PMCID: PMC10408729.
SEQUENCE No. (e.g., 1, 2, 3, etc.); […] (e.g., Cells, Incubation, Reagent, etc.); VALUE and DESCRIPTION.
1; Cells; 5 uL; white, solid bottom 1536-well Greiner assay plate.
2; Compounds; 23 nL; Kalypsis pin tool (Wako USA) equipped with a 1536-well pin head to transfer to the assay plates.
3; Incubation; 48 hours; 37C incubation.
4; Reagent;5uL; CellTiter Glo (Promega).
5; Detector; 425V; Luminescence; Viewlux PerkinElmer.
NOTES (numbers refer to Sequence numbers above)
1. The cell-based screening methods employed in this study were like those previously published. Briefly, the corresponding myeloma cell lines were screened in 1,536-well plates with 500 cells, 5-uL per well for inhibition of cell viability (assessed by measuring ATP levels with CellTiterGlo).
2. NCATS MIPE 4.0 library of approved and investigational drugs were added using the Kalypsis pin tool. Wells treated with DMSO only for 100% viability and media only for 0% viability were used as controls.
3. The assay plates were covered and incubated for 48 hours in a 37C, 5% CO2 incubator with controlled humidity.
4. After 48 hours, CellTilter-GloTM luminescent substrate mix (Promega) reagent was added to the assay plate and plates we incubated for 5 min at room temperature.
5. Signal was measured as median relative luminescence units on a ViewLux (PerkinElmer) multiplate reader.
[1] Heske CM, Davis MI, Baumgart JT, Wilson K, Gormally MV, Chen L, Zhang X, Ceribelli M, Duveau DY, Guha R, Ferrer M, Arnaldez FI, Ji J, Tran HL, Zhang Y, Mendoza A, Helman LJ, Thomas CJ. Matrix Screen Identifies Synergistic Combination of PARP Inhibitors and Nicotinamide Phosphoribosyltransferase (NAMPT) Inhibitors in Ewing Sarcoma. Clin Cancer Res. 2017 Dec 1;23(23):7301-7311. doi: 10.1158/1078-0432.CCR-17-1121. Epub 2017 Sep 12. PMID: 28899971; PMCID: PMC6636827.
Potency means the concentration at half of the fitted maximal effect.

SMILES	Potency	viability (% of control)
COCCn1c2c([n+](Cc3cnccn3)c1C)C(=O)c1ccccc1C2=O	0.0296 µM (active)	–
CC(=O)Nc1sc2c(c1-c1nc3ccccc3s1)CNC2	18.7 µM (active)	–
COc1c(OCCCN2CCOCC2)ccc2c3n(c(=NC(=O)c4cnc(N)nc4)nc12)CCN3	0.812 µM (active)	–
CN1CCN(Cc2ccc(NC(=O)Nc3ccc(Oc4cc(NC(=O)C5CC5)ncn4)cc3)cc2C(F)(F)F)CC1	0.166 µM (active)	–
COc1ccc(CC2c3cc(OC)c(OC)cc3CC[N+]2(C)CCC(=O)OCCCCCOC(=O)CC[N+]2(C)CCc3cc(OC)c(OC)cc3C2Cc2ccc(OC)c(OC)c2)cc1OC (stereo not given)	–	96.3% [at 5.15 µM]
OCCCNc1cc(-c2ccnc(Nc3cccc(Cl)c3)n2)ccn1	0.0469 µM (active)	–
CC(C)(C)c1cnc(CSc2cnc(NC(=O)C3CCNCC3)s2)o1	0.296 µM (active)	–
Cc1cn2cc(C(=O)N(C)CCO)cc(N[C@@H]3CCOc4cccc(C)c43)c2n1	–	129%
CCN1CCN(Cc2ccc(-c3cc4c(N[C@H](C)c5ccccc5)ncnc4[nH]3)cc2)CC1	0.372 µM (active)	–
Nc1ncnc2c1c(-c1cccc(OCc3ccccc3)c1)cn2C1CC(CN2CCCC2)C1 (stereo not given)	5.9 µM (active)	–
C[C@@H]1COC(Nc2ccc3ncnc(Nc4ccc(OCc5nccs5)c(Cl)c4)c3c2)=N1	16.6 µM (active)	–
Cc1c(Cn2c(C)nc3c(C(=O)O)cc(N4CCOCC4)cc32)cccc1C(F)(F)F	18.7 µM (active)	–
O=C(Cc1ccc(-c2ccc(OCCN3CCOCC3)cc2)cn1)NCc1ccccc1	0.0296 µM (active)	–
Clc1cccc(-n2nnnc2NCc2ccccc2Oc2ccccn2)c1Cl	–	123%
NC(=O)c1c(OCc2c(F)cc(Br)cc2F)nsc1NC(=O)NCCCCN1CCCC1	13.2 µM (active)	–
CC(C)c1ccccc1Cc1cc(C(=O)Nc2ccc(S(=O)(=O)c3ccccc3C(C)(C)C)cc2)c(O)c(O)c1O	9.35 µM (active)	–
CC(C)=CCCC(C)=CCCC(C)=CCSc1ccccc1C(=O)O	14.8 µM (active)	–
CC1(C)OC2=C(C(=O)c3ccccc3C2=O)[C@H](NCc2ccccc2)[C@H]1O	2.35 µM (active)	–
CN1CCN(c2ccc3nc(-c4c(N)c5c(F)cccc5[nH]c4=O)[nH]c3c2)CC1	3.72 µM (active)	–
CC(C)c1cnn2c(NCc3ccccc3)cc(N[C@@H](CO)[C@H](O)CO)nc12	0.235 µM (active)	–

SMILES	Potency	viability (% of control)
CCCCOc1c(C(=O)c2c(F)cc(C)cc2F)cnc2n[nH]cc12	11.8 µM (active)	–
O=C(C=Cc1cccc(S(=O)(=O)Nc2ccccc2)c1)NO	1.91 µM (active)	–
CN(C)CCCN=c1c2ccccc2n(C)c2[nH]c(=O)n(C)c(=O)c12	6.62 µM (active)	–
CCn1cc(-c2ccnc3[nH]c(-c4cccc(CN(C)C)c4)cc23)c(-c2ccc(NC(=O)N(C)C)cc2)n1	2.96 µM (active)	–
COC(=O)C[C@](O)(CCCC(C)(C)O)C(=O)O[C@@H]1C(OC)=C[C@]23CCCN2CCc2cc4c(cc2[C@H]13)OCO4	–	123%
CC(NCc1ccc2c(c1)nc(NC(=O)c1ccc(-c3cn[nH]c3)s1)n2CC(C)(C)O)C(C)(C)C (stereo not given)	0.264 µM (active)	–
CC[C@H]1CN2CCc3cc(OC)c(OC)cc3[C@H]2C[C@@H]1C[C@@H]1NCCc2cc(OC)c(OC)cc21	0.235 µM (active)	–
Nc1ccn([C@@H]2CS[C@H](CO)O2)c(=O)n1	–	110% [at 92.2 µM]
Cc1cc(CN2CCN(c3c(Br)cnc4nc(-c5ccc(N6CCN(C)CC6)cc5)[nH]c34)CC2)no1	4.18 µM (active)	–
CC(C)(C)c1cc(C(C)(C)C)c(NC(=O)c2c[nH]c3ccccc3c2=O)cc1O	–	139%
COc1cc2ncn(-c3cc(OCc4ccccc4C(F)(F)F)c(C(N)=O)s3)c2cc1OC	0.743 µM (active)	–
Cc1c(CN2CCN(S(C)(=O)=O)CC2)sc2c(N3CCOCC3)nc(-c3cnc(N)nc3)nc12	0.0662 µM (active)	–
CC(=O)c1c(C)c2cnc(Nc3ccc(N4CCNCC4)cn3)nc2n(C2CCCC2)c1=O	18.7 µM (active)	–
N#CCNC(=O)c1ccc(-c2ccnc(Nc3ccc(N4CCOCC4)cc3)n2)cc1	11.8 µM (active)	–
COc1ccc(OC)c(-c2nnc3ccc(-c4ccc(OC)c(O[C@@H]5CCOC5)c4)nn23)c1	8.33 µM (active)	–
CS(=O)(=O)c1ccc(-c2cnc(N)c(C(=O)Nc3ccccc3)n2)cc1	10.5 µM (active)	–
Clc1cccc(-c2nnnn2Cc2cccnc2)c1Cl	–	124%
Cc1[nH]c2ccccc2c1CCNCc1ccc(C=CC(=O)NO)cc1	0.0264 µM (active)	–
CC(C)Nc1cc(C(F)(F)F)cc2nc(NC(=O)c3cccnc3)nn12	–	128%
CN1CCN(c2cc(C(=O)Nc3ccc4c(c3)-c3c(c(C(N)=O)nn3-c3ccc(F)cc3)CC4)c(Cl)cn2)CC1	9.35 µM (active)	–

Reference: PubChem BioAssay (NCATS)
